The list is not random: actives were taken first. Their share in the collection is about 2.2%.
hiPSC survival – enhancers of single-cell hiPSC survival, primary screen, ATPlite luminescence | 100% = ROCK inhibitor wells, 0% = DMSO | survival enhancement, % at 20 µM | 360,000 compounds, 0.044% hits; in the data active = survival enhancement above about 18%;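 note: cells exposed to compounds for 16 hours before the ATP read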
ABCB6 inh 2 – ABCB6 transporter inhibitors, primary screen, K562-ABCB6 cells, flow cytometry, MLPCN library; 360,000 compounds, 0.19% hits; fluorescence ratio to DMSO, % at 10 µM; ATP-binding cassette sub-family B member 6 (Homo sapiens), Q9NP58; K562-ABCB6 porphyrin accumulation, 1 h; hits give low values;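 active = fluorescence ratio to DMSO below 75%, the collection mean minus 3 SD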;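 note: signal is porphyrin accumulated inside mitochondria; lower ratio means ABCB6 inhibition with less porphyrin fluorescence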
beta cell repl – inducers of MIN6 beta-cell proliferation, primary screen, ATP luminescence, uHTS; MIN6 cells proliferation, ATPlite luminescence, 48 h; cells starved in 0.2% serum; 100% = growth in 10% serum; proliferation, % at 10 µM; 330,000 compounds, 0.29% hits; AID 2380, 2010;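 active = compounds whose signal lies at least 3.5 SD above the mean of all wells on their plate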
Myeloid diff 2 – induction of myeloid progenitor differentiation, primary screen, cell-based, flow cytometry, MLPCN library; ER-HoxA9 myeloid progenitors, lysozyme-GFP differentiation; calls only at 10 µM; 360,000 compounds, 1% hits;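 active = normalized GFP-positive differentiation at or above the plate's own cutoff, the solvent-only control mean plus 3 SD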;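 note: cells exposed to compound for four days before flow analysis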
Cardio protect – cardioprotection against H2O2-induced cell death, primary screen, uHTS, H9c2 cells, ATPLite luminescence; 360,000 compounds, 0.63% hits; AID 588492, 2011; protection from H2O2 cell death, % at 20 µM; H9c2 cardiomyocytes, H2O2 injury protection, 2 h;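 active = compounds giving at least 50% protection of heart cells from peroxide-induced death in the single-dose screen, raw or plate-pattern-corrected value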
Myeloid diff CP1 – inducers of myeloid progenitor differentiation, confirmation, cell-based, GFP/Mac1 flow cytometry, cherry pick 01; AID 651706, 2012; 2,300 compounds, 2% hits; ER-HoxA9 myeloid progenitors, GFP/Mac1 double-positive flow; calls only; shares compounds with Myeloid diff 2;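 active = share of green or green-and-red cells above 9 and 9% in run 1 or 4 and 3% in run 2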
GFP autofluor – compound fluorescence in myeloid differentiation counter-screen; shares compounds with Myeloid diff 2; ER-HoxA9 myeloid progenitors, no estrogen, GFP autofluorescence flow cytometry; vehicle wells 0%, positive control 100%; fluorescence response, % (no concentration beside the values); 2,300 compounds, 7.4% hits;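 active = over 5% cells positive for green fluorescent reporter, or over 2% positive for both it and APC stain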
Calls only.

How did C=C1C2[C@H](OC(C)=O)[C@@H]3CC(=O)[C@]4(C)OC[C@@]3(C)[C@@]4(O)[C@@H](OC(C)=O)[C@H](OC(C)=O)[C@@]2(COC(=O)c2ccccc2)[C@@H](OC(C)=O)C[C@@H]1O (some centres not stated) do in these assays?
hiPSC survival: inactive; ABCB6 inh 2: inactive; beta cell repl: inactive; Myeloid diff 2: inactive; Cardio protect: inactive; Myeloid diff CP1: inactive; GFP autofluor: inactive

How did COc1ccc(-n2c(-c3ccc(C)cc3)nc3ccccc3c2=O)cc1 do in these assays?
hiPSC survival: inactive; ABCB6 inh 2: inactive; beta cell repl: inactive; Myeloid diff 2: inactive; Cardio protect: inactive

What do the screens show for `CCCCCN1C(=O)c2ccccc2[C@@]2(C(=O)OCC)Cc3cc(OC)ccc3[C@@H]12`?
hiPSC survival: inactive; ABCB6 inh 2: inactive; Myeloid diff 2: active; Myeloid diff CP1: inactive; GFP autofluor: inactive

How did O=C(CCC(=O)N1CC2C[C@@H](C1)Cn1c2cccc1=O)NCCc1ccccc1F do in these assays?
hiPSC survival: inactive; ABCB6 inh 2: inactive; beta cell repl: inactive; Myeloid diff 2: inactive; Cardio protect: inactive; Myeloid diff CP1: inactive; GFP autofluor: inactive

What do the screens show for `COc1ccc(OC(=O)N(C)C[C@@H]2OCc3cnnn3CCCC(=O)N([C@@H](C)CO)C[C@@H]2C)cc1`?
hiPSC survival: inactive; ABCB6 inh 2: inactive; Myeloid diff 2: inactive; Cardio protect: inactive; Myeloid diff CP1: inactive; GFP autofluor: inactive

What do the screens show for `COc1ccc(CC(=O)N2CCN(C)CC2)cc1`?
hiPSC survival: inactive; ABCB6 inh 2: inactive; beta cell repl: inactive; Myeloid diff 2: inactive; Cardio protect: inactive; Myeloid diff CP1: inactive; GFP autofluor: inactive

Results for C[C@]12CC[C@@H](O)C[C@@H]1CC[C@@H]1[C@@H]2CC[C@]2(C)[C@@H](O)CC[C@@H]12 ?
hiPSC survival: inactive; ABCB6 inh 2: inactive; beta cell repl: inactive; Myeloid diff 2: inactive; Cardio protect: inactive

How did Cn1ccnc1P(=S)(c1nccn1C)c1nccn1C do in these assays?
hiPSC survival: inactive; ABCB6 inh 2: inactive; beta cell repl: inactive; Myeloid diff 2: active; Cardio protect: inactive; Myeloid diff CP1: inactive; GFP autofluor: inactive

Results for O=C(/C=C/c1ccccc1)c1c(O)n(CCc2ccccc2)c(=O)[nH]c1=O ?
hiPSC survival: inactive; ABCB6 inh 2: inactive; beta cell repl: inactive; Myeloid diff 2: active; Cardio protect: inactive; Myeloid diff CP1: inactive; GFP autofluor: inactive

What do the screens show for `O=C(/C=C/c1ccc2c(c1)OCO2)c1c(O)n(CCc2ccccc2)c(=O)[nH]c1=O`?
hiPSC survival: inactive; ABCB6 inh 2: inactive; beta cell repl: inactive; Myeloid diff 2: inactive; Cardio protect: inactive

What do the screens show for `Cc1ccc(CC(=O)N2CCN(C)CC2)cc1`?
hiPSC survival: inactive; ABCB6 inh 2: inactive; beta cell repl: inactive; Myeloid diff 2: inactive; Cardio protect: inactive

How did C[C@@H]1CC2(CCCC[N+]2(C)C)C[C@H]1C do in these assays?
hiPSC survival: inactive; ABCB6 inh 2: inactive; beta cell repl: inactive; Myeloid diff 2: inactive; Cardio protect: inactive

Results for c1ccc2nc(OCCN3CC3)ccc2c1 ?
beta cell repl: inactive

What do the screens show for `COc1cccc(-n2c(O)c(C=NCc3ccc4c(c3)OCO4)c(=O)[nH]c2=O)c1`?
hiPSC survival: inactive; ABCB6 inh 2: inactive; beta cell repl: inactive; Myeloid diff 2: inactive; Cardio protect: inactive

What do the screens show for `CCOC(=O)C(C)Oc1cc(C)cc2oc(=O)c3c(c12)CCCC3` (configuration not stated)?
hiPSC survival: inactive; ABCB6 inh 2: inactive; beta cell repl: inactive; Myeloid diff 2: inactive; Cardio protect: inactive; Myeloid diff CP1: inactive; GFP autofluor: inactive

What do the screens show for `CCOC(=O)[C@]12Cc3ccccc3[C@H]1N(Cc1ccccc1)C(=O)c1ccccc12`?
hiPSC survival: inactive; ABCB6 inh 2: inactive; Myeloid diff 2: inactive; Cardio protect: inactive
